According to the supplement of paper PMC13380429:

Tested on: Vero E6 infected with SARS-CoV-2
Test: inhibition of SARS-CoV-2 cytopathic effect; higher = more antiviral protection, active = above 15
Conditions: 48 h

Measured: inhibition of SARS-CoV-2 cytopathic effect

CCOC(=O)C1=C(C)NC(c2ccccc2)=C(C(=O)OCc2ccc([N+](=O)[O-])cc2)[C@@H]1C#Cc1ccccc1
inactive: 1 nM 2.05% | 8.33 nM -1.34% | 100 nM 0.42% | 833.33 nM 1.51% | 10000 nM 3.9%

CC(=O)Oc1ccccc1C(=O)O [aspirin]
inactive: 1 nM -5.74% | 8.33 nM -5.82% | 100 nM -7.3% | 833.33 nM -5.09% | 10000 nM -12.8%

CC(C)(C)[C@]1(O)CCN2C[C@H]3c4ccccc4CCc4cccc(c43)[C@@H]2C1 [butaclamol]
inactive: 1 nM 1.69% | 8.33 nM 1.31% | 100 nM 0.21% | 833.33 nM 1.72% | 10000 nM -3.01%

c1ccc(C[C@H](c2ccccc2)N2CCCCC2)cc1 (racemic) [1-(1,2-diphenylethyl)piperidine-(+/-)]
inactive: 1 nM 0.78% | 8.33 nM 0.67% | 100 nM 0.96% | 833.33 nM 0.92% | 10000 nM 2.17%

CC(=O)N(CC(C)C(=O)O)c1c(I)cc(I)c(N)c1I (stereo not given) [iocetamic-acid]
inactive: 1 nM -1.3% | 8.33 nM 1.93% | 100 nM 1.81% | 833.33 nM 0.62% | 10000 nM 3.4%

CC(=O)Nc1nc2c(Oc3cc(-c4ccc(C(F)(F)F)cc4)ncn3)cccc2s1
inactive: 1 nM 1.07% | 8.33 nM 0.66% | 100 nM 2.03% | 833.33 nM 2.31% | 10000 nM 1.83%

NS(=O)(=O)c1cc2c(cc1Cl)N=CNS2(=O)=O [chlorothiazide]
inactive: 1 nM 0.29% | 8.33 nM 0% | 100 nM -0.95% | 833.33 nM -0.05% | 10000 nM -0.76%

O=C(Nc1cccc(Nc2ncc(Br)c(NCCc3cnc[nH]3)n2)c1)N1CCCC1
inactive: 1 nM -2.91% | 8.33 nM -2.57% | 100 nM -1% | 833.33 nM -2.29% | 10000 nM -4.48%

Clc1cccc(-c2nnnn2Cc2cccnc2)c1Cl
inactive: 1 nM -1.94% | 8.33 nM -0.7% | 100 nM 0.71% | 833.33 nM -2.59% | 10000 nM -3.45%

Cc1c(Cl)c(C)[n+]([O-])c(Cl)c1-c1noc(-c2cc(O)c(O)c([N+](=O)[O-])c2)n1 [opicapone]
inactive: 1 nM 2.55% | 8.33 nM 1.95% | 100 nM 0.21% | 833.33 nM 0.43% | 10000 nM -1.39%

C[C@@H]1Cc2c([nH]c3ccccc23)[C@@H](c2c(F)cc(/C=C/C(=O)O)cc2F)N1CC(C)(C)F
inactive: 1 nM 0.69% | 8.33 nM 1.08% | 100 nM -2.47% | 833.33 nM -1.93% | 10000 nM -3.78%

O=C1O[C@H]([C@@H](O)CO)C([O-])=C1O.[Na+] [sodium-ascorbate]
inactive: 1 nM -1.43% | 8.33 nM 0.79% | 100 nM 0.39% | 833.33 nM 1.19% | 10000 nM 2.74%

CN1CCN(C(=O)O[C@H]2c3nccnc3C(=O)N2c2ccc(Cl)cn2)CC1
inactive: 1 nM 0.72% | 8.33 nM 1.71% | 100 nM 2.86% | 833.33 nM 2.34% | 10000 nM 0.85%

O=C(O)c1ccc(S(=O)(=O)N(Cc2ccc(OC(F)(F)F)cc2)c2ncc(C(F)(F)F)cc2Cl)cc1
inactive: 1 nM 1.52% | 8.33 nM -0.05% | 100 nM 1.73% | 833.33 nM 1.99% | 10000 nM 4.63%

CCCNC(=O)N1N=C(c2ccc(N)cc2)c2cc3c(cc2C1C)OCO3 (stereo not given)
inactive: 1 nM -4.65% | 8.33 nM -0.41% | 100 nM 1.6% | 833.33 nM 0.9% | 10000 nM 4.48%

O=C(O)c1cccc(-c2noc(-c3ccccc3F)n2)c1 [ataluren]
inactive: 1 nM -0.23% | 8.33 nM 0.96% | 100 nM 0.68% | 833.33 nM 2.99% | 10000 nM 2.92%

Cc1c(N)c(=O)n(-c2ccccc2)n1C [ampyrone]
inactive: 1 nM -3.22% | 8.33 nM -2.95% | 100 nM -3.07% | 833.33 nM -2.31% | 10000 nM -1.12%

CCC(NC(C)C)C(O)c1ccc(O)c2[nH]c(=O)ccc12 (stereo not given) [procaterol]
inactive: 1 nM -1.54% | 8.33 nM 0.18% | 100 nM -2.76% | 833.33 nM -0.33% | 10000 nM -1.47%

Cc1[nH]c(/C=C2\C(=O)Nc3ccc(S(=O)(=O)N(C)c4cccc(Cl)c4)cc32)c(C)c1C(=O)N1CCN(C)CC1
inactive: 1 nM 2.2% | 8.33 nM 0.76% | 100 nM -0.49% | 833.33 nM 0.96% | 10000 nM -1.88%

COc1ccc(OC)c(C(O)C(C)N)c1 (stereo not given) [methoxamine]
inactive: 1 nM 0.07% | 8.33 nM -0.09% | 100 nM 1.61% | 833.33 nM 3.81% | 10000 nM 0.66%

CC(=O)OCC(=O)[C@@]1(O)CC[C@H]2[C@@H]3CCC4=CC(=O)C=C[C@]4(C)[C@@]3(Cl)[C@@H](Cl)C[C@@]21C [dichlorisone-acetate]
inactive: 1 nM -1.93% | 8.33 nM -2.25% | 100 nM -3.39% | 833.33 nM -2.97% | 10000 nM -2.91%

CNC(=O)Oc1cccc2ccccc12 [carbaril]
inactive: 1 nM -0.49% | 8.33 nM -0.59% | 100 nM 0.05% | 833.33 nM 1.22% | 10000 nM -0.51%

O=C(CC12CC3CC(CC(C3)C1)C2)Nc1cccc2nc(NCCNCCO)ccc12
inactive: 1 nM 3.46% | 8.33 nM 8.07% | 100 nM 0.57% | 833.33 nM 4.43% | 10000 nM 4.98%

CCC1(c2ccccc2)C(=O)N(COC)C(=O)N(COC)C1=O [eterobarb]
inactive: 1 nM -0.71% | 8.33 nM 0.82% | 100 nM -1.29% | 833.33 nM -0.57% | 10000 nM 0.84%

O=C(CCBr)N1CC[N+]2(CC1)CC[N+]1(CCN(C(=O)CCBr)CC1)CC2 [spirobromin]
inactive: 1 nM -0.01% | 8.33 nM -0.86% | 100 nM -0.61% | 833.33 nM -2.75% | 10000 nM -3.3%

On1ncc(C2CCNCC2)c1-c1cccc(-c2ccccc2)c1
inactive: 1 nM 0.6% | 8.33 nM 1.61% | 100 nM 1.14% | 833.33 nM 0.48% | 10000 nM -2.39%

CS(=O)(=O)Nc1ccc([N+](=O)[O-])cc1Oc1ccccc1 [nimesulide]
inactive: 1 nM 0.43% | 8.33 nM -0.72% | 100 nM 1.12% | 833.33 nM 2.18% | 10000 nM 2.92%

CCc1[nH]c(=O)[nH]c1C(=O)c1ccncc1 [piroximone]
inactive: 1 nM -0.93% | 8.33 nM 5% | 100 nM 3.91% | 833.33 nM 3.62% | 10000 nM -1.11%

C=Cc1cc(O)cc2nc(-c3ccc(O)c(F)c3)oc12 [prinaberel]
inactive: 1 nM 0.2% | 8.33 nM 0.74% | 100 nM 1.61% | 833.33 nM 0.55% | 10000 nM 0.56%

Nc1ccc(S(=O)(=O)Nc2nccs2)cc1 [sulfathiazole]
inactive: 1 nM 1.78% | 8.33 nM 2.25% | 100 nM 0.28% | 833.33 nM 1.1% | 10000 nM -0.08%

CC1(C)CCC(C)(C)c2cc(NC(=O)c3ccc(C(=O)O)cc3)ccc21 [tamibarotene]
inactive: 1 nM 4.56% | 8.33 nM 1.67% | 100 nM 1.5% | 833.33 nM 0.87% | 10000 nM 0.68%

O=C(CNC(=O)c1ccc(Cl)cc1)NO [benurestat]
inactive: 1 nM -3.63% | 8.33 nM -2.49% | 100 nM -1.54% | 833.33 nM -0.58% | 10000 nM 0.4%

Nc1nc(=O)c(Br)c(-c2ccccc2)[nH]1 [bropirimine]
inactive: 1 nM -2.33% | 8.33 nM 1.04% | 100 nM 1.75% | 833.33 nM -0.1% | 10000 nM -0.45%

CC(C)(C)c1ccc(CN2CCN(C(c3ccccc3)c3ccc(Cl)cc3)CC2)cc1 (stereo not given) [buclizine]
inactive: 1 nM -1.54% | 8.33 nM -0.87% | 100 nM 0.71% | 833.33 nM 0.45% | 10000 nM 2.38%

Cc1cc(NC(=O)NCCN2CCC(O)(Cc3ccccc3)CC2)c2ccccc2n1 [palosuran]
inactive: 1 nM -0.45% | 8.33 nM 0.24% | 100 nM 0.95% | 833.33 nM 2.2% | 10000 nM 1.86%

O=c1cc(-c2ccc(O)cc2)oc2cc(O)cc(O)c12 [apigenin]
inactive: 1 nM -2.83% | 8.33 nM -3.34% | 100 nM -1.73% | 833.33 nM 0.85% | 10000 nM 6.4%

Nc1nc2c(ccc3ccccc32)s1
inactive: 1 nM -0.98% | 8.33 nM -0.18% | 100 nM -1.85% | 833.33 nM -0.09% | 10000 nM -1.09%

N[C@@H](CC(=O)N1CCn2c(nnc2C(F)(F)F)C1)Cc1cc(F)c(F)cc1F [sitagliptin]
inactive: 1 nM -0.24% | 8.33 nM 1.03% | 100 nM 2.43% | 833.33 nM 3.7% | 10000 nM 1%

COc1ccc(C2CC(c3c(O)cc(C)oc3=O)=NCCS2)c(OC)c1 (stereo not given)
inactive: 1 nM 0.21% | 8.33 nM 3.01% | 100 nM -2.07% | 833.33 nM -0.81% | 10000 nM -8.62%

CC(=O)Oc1ccccc1C(=O)Oc1cccc(CO[N+](=O)[O-])c1
inactive: 1 nM -1.24% | 8.33 nM -0.2% | 100 nM -0.7% | 833.33 nM 0.32% | 10000 nM 3.31%

COc1ccc(-c2cc(=O)c3c(OC)c(OC)c(OC)c(OC)c3o2)cc1 [tangeritin]
inactive: 1 nM 2.13% | 8.33 nM 0.56% | 100 nM -0.23% | 833.33 nM 0.3% | 10000 nM -0.52%
